Assay results: PubChem BioAssay (Tox21)
Records with an inconclusive call do not appear. Values without a mark were called inactive. Calls come from the whole dose curve.

Experiment: qHTS assay to identify small molecule agonists of the progesterone receptor (PR) signaling pathway - cell viability counter screen (AID 1346799); note: nearly all actives have a fitted effect of over 45% in size
Conditions: PR-UAS-bla HEK293T viability, CellTiter-Glo luminescence, 16 h; series mostly up to 92.4 µM; activity change, negative = cytotoxicity: at the top concentration
From the text: National Center for Advancing Translational Sciences [NCATS]
NIH Chemical Genomics Center [NCGC]
U.S. Environmental Protection Agency [EPA]
National Institutes of Environmental Health Sciences [NIEHS]
National Toxicology Program [NTP]
U.S. Food and Drug Administration [FDA]
Progesterone receptor (PR), a nuclear hormone receptor, plays an important role in development, metabolic homeostasis and reproduction. It is activated by the steroid hormone progesterone. Endocrine disrupting chemicals (EDCs) and their interactions with steroid hormone receptors like PR causes disruption of normal endocrine function. To identify the compounds that stimulate PR signaling, a PR-UAS-bla GripTite cell line i.e. PR-UAS-bla HEK293T (Invitrogen, Carlsbad, CA, USA) containing a beta-lactamase reporter gene under the control of an UAS response element was used to screen Tox21 10K compound library. The cytotoxicity of the Tox21 compound library against the PR-bla cell line was tested in parallel by measuring the cell viability using CellTiter-Glo assay in the same wells.
Tox21 Assay Protocol Summary:
PR-UAS-bla HEK293T cells were dispensed at 3,000 cells/5 uL of assay medium containing 2% charcoal stripped FBS per well into black wall/clear-bottom 1536-well plates using a Multidrop Combi (ThermoFisher Scientific, Waltham, MA) dispenser. After the assay plates were incubated at a 37C and 5% CO2 for 6 hr, 23 nL of compounds dissolved in DMSO, positive controls or DMSO only was transferred to the assay plate by a Pintool station (Kalypsys, San Diego, CA). The plates were incubated at 37C and 5% CO2 for 16 hr. Then 1 uL of LiveBLAzer B/G FRET substrate was added using a Flying Reagent Dispenser (FRD, Aurora Discovery, San Diego, CA), the plates were incubated at room temperature for 2 hours, and fluorescence intensity was measured by an Envision plate reader (PerkinElmer, Shelton, CT). For cell viability readout that measures cytotoxicity, 4 uL/well of CellTiter-Glo reagent was added into the assay plates using a FRD. After 30 min incubation at room temperature, the luminescence intensity in the plates was measured using a ViewLux (PerkinElmer) plate reader.
% is set by controls: 0 for no effect and ±100 for the full control effect.

Compound | activity change, negative = cytotoxicity
CCCC1CCCC(=O)O1 (stereo not given) | 2.11%
O=[N+]([O-])c1cccc(I)c1 | 2.13%
O=C1c2ccccc2C(=O)C1c1ccc2ccccc2n1 | 0% [at 42.5 µM]
CC(C)(C)c1cc(C=O)cc(C(C)(C)C)c1O | -15.4% [at 42.5 µM]
O=C(OCCN1CCOCC1)c1cccnc1Nc1cccc(C(F)(F)F)c1 | 25.4% [at 42.5 µM]
CC(O)C(C)O (stereo not given) | -1.07%
O=C(Nc1ccccc1)c1cc([N+](=O)[O-])ccc1Cl | 18.8%
CC(C)=CCC[C@H](C)CCO | -11.5%
C/C=C1\[C@H]2C=C(C)C[C@]1(N)c1ccc(=O)[nH]c1C2 | 2.44% [at 42.5 µM]
Cc1cc(C)c(C)c(O)c1 | 3.93%
Nc1ccccc1Nc1ccccc1 | -12.2%
CCC(=O)O[C@@H]1C[C@H]2CC[C@]1(C)C2(C)C | 13.3%
COc1ccc(C(=O)Nc2ccccc2)cc1[N+](=O)[O-] | 0.814%
CCCC1CCOC(C)S1 (stereo not given) | 4.77%
OCCc1ccncc1 | -23.6%
CC(C)(C)N | 6.38%
Sc1nc(S)nc(S)n1 | 2.99% [at 42.5 µM]
CCN(CC)CC(=O)OCC(=O)[C@@]1(O)CC[C@H]2[C@@H]3CCC4=CC(=O)CC[C@]4(C)[C@H]3[C@@H](O)C[C@@]21C | 12.4% [at 42.5 µM]
CCCCC(CC)COCCC#N (stereo not given) | 54.4%
O=Cc1ccc(Cl)c([N+](=O)[O-])c1 | 19.2%

Compound | activity change, negative = cytotoxicity
CC1(C)CC(=O)CC(C)(C)N1 | 2.57%
CC(=O)OCC(=O)[C@@]1(O)CC[C@H]2[C@@H]3CCC4=CC(=O)C=C[C@]4(C)[C@@]3(F)[C@@H](O)C[C@@]21C | 0% [at 42.5 µM]
O=c1[nH][nH]c2ccccc12 | -6%
COc1ccnc2c1CCCCC2S(=O)c1nc2ccccc2[nH]1 (stereo not given) | 2.93% [at 42.5 µM]
O=c1[nH]nc(-c2ccc([N+](=O)[O-])o2)o1 | 32.8%
CC(=O)Nc1ccccc1O | 1.66%
Cc1ccc2ccccc2c1[N+](=O)[O-] | 10%
O=C1C=CCCC1 | 4.26%
Clc1nc2ccccc2nc1Cl | -0.726%
N#C[C@@H]1CC(F)(F)CN1C(=O)CNC1CC2CCC(C1)N2c1ncccn1 (stereo not given in full) | 3.02%
c1ccc(CN(Cc2ccccc2)Cc2ccccc2)cc1 | 12.4%
CCc1ccc(C(=O)C(C)CN2CCCCC2)cc1 (stereo not given) | -18.6% [at 42.5 µM]
CCCCCCCCS | 13.6%
O=[N+]([O-])c1ccccc1CCO | 1.75%
Cc1c(Cl)cccc1[N+](=O)[O-] | 1.7%
CC(C)(C)c1ccc(CCC=O)cc1 | 14.5%
CC(=O)Nc1cccc(N)c1 | -2.63%
Nc1ncnc2c1ncn2[C@@H]1O[C@H](CO)[C@@H](O)[C@H]1O | 1.88% [at 42.5 µM]
CC1(C)C(=O)NC(=O)N1CO | 7.39%
C=CC(=O)OCCCCCCCCCC | 11.4%
